Source: PubChem BioAssay AID1159580 (chemical genetic matrix, 2015)
Where “and” joins values, the source holds several entries; their conditions need not be identical. Equal entries are not always repeated. About 2,000 (36%) of roughly 5,500 compounds were called active. About 18% were inconclusive and are not listed. Cut-off read from the data, not from the text of the source: active = normalized growth mostly below about 0.91 (no sharp cut-off); inconclusive = no clear call, values can overlap the other calls; inactive = mostly above about 0.92. The list shows a part of the results.

Assay: chemical genetic growth profiling, strain panel (AID 1159580);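 note: tested at 20 µM; growth read once vehicle control cultures reached saturation at 30 °C; 1 = growth at the plate median or of vehicle wells; lower values mean less growth of the strain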
Settings: S. cerevisiae deletion strains, growth OD

Measured: normalized growth

Nc1nc(N)c2nc(CNc3ccc(C(=O)NC(CCC(=O)O)C(=O)O)cc3)cnc2n1 (stereo not given)
active: locus YBR021W, strain FUR4, hits give low values 1.2 [resistant]
inactive: locus YAL013W, strain DEP1, hits give low values 1.03 | locus YAL021C, strain ccr4, hits give low values 0.925 | locus YAL026C, strain drs2, hits give low values 0.991 | locus YAL030W, strain snc1, hits give low values 0.989 | locus YAL040C, strain CLN3, hits give low values 0.994 | locus YBL061C, strain skt5, hits give low values 1 | locus YBR009C, strain hhf1, hits give low values 0.991 | locus YBR023C, strain chs3, hits give low values 0.995 | locus YBR171W, strain sec66, hits give low values 1.01 | locus YBR229C, strain ROT2, hits give low values 1 | locus YBR231C, strain swc5, hits give low values 1.01 | locus YBR279W, strain paf1, hits give low values 1 | locus YCL011C, strain gbp2, hits give low values 0.983 | locus YCL016C, strain dcc1, hits give low values 0.975 | locus YCL029C, strain bik1, hits give low values 0.977 | locus YCL069W, strain vba3, hits give low values 0.996 | locus YCR088W, strain abp1, hits give low values 0.996 | locus YDL005C, strain med2, hits give low values 0.996 | locus YDL035C, strain GPR1, hits give low values 1.03 | locus YDL040C, strain nat1, hits give low values 1 | locus YDL074C, strain BRE1, hits give low values 0.993 | locus YDL101C, strain DUN1, hits give low values 0.996 | locus YDL134C, strain PPH21, hits give low values 1.02 | locus YDL185W, strain tfp1, hits give low values 0.961 | locus YDL192W, strain arf1, hits give low values 1 | locus YDR001C, strain nth1, hits give low values 0.987 | locus YDR069C, strain doa4, hits give low values 0.985 | locus YDR101C, strain arx1, hits give low values 0.982 | locus YDR137W, strain rgp1, hits give low values 0.985 | locus YDR150W, strain NUM1, hits give low values 1 | locus YDR159W, strain sac3, hits give low values 1.05 | locus YDR162C, strain NBP2, hits give low values 0.993 | locus YDR195W, strain ref2 0.961 | locus YDR297W, strain sur2, hits give low values 1 | locus YDR318W, strain mcm21, hits give low values 1 | locus YDR334W, strain swr1, hits give low values 0.985 | locus YDR335W, strain msn5, hits give low values 0.977 | locus YDR363W, strain ESC2, hits give low values 1 | locus YDR388W, hits give low values 0.994 | locus YDR392W, strain spt3, hits give low values 0.94 | locus YDR502C, strain sam2, hits give low values 1 | locus YEL003W, strain gim4, hits give low values 1 | locus YEL037C, strain rad23, hits give low values 0.989 | locus YEL061C, strain CIN8 (second series), hits give low values 0.996 | locus YEL061C, strain CIN8, hits give low values 0.994 | locus YER002W, strain NOP16, hits give low values 0.993 | locus YER015W, strain faa2, hits give low values 0.994 | locus YER016W, strain bim1, hits give low values 0.998 | locus YER110C, hits give low values 0.981 | locus YER111C, strain swi4, hits give low values 0.995 | locus YER155C, strain BEM2 (second series), hits give low values 1.05 | locus YER155C, strain BEM2, hits give low values 0.987 | locus YER167W, strain BCK2, hits give low values 1 | locus YFR010W, strain ubp6, hits give low values 0.982 | locus YGL078C, strain dbp3, hits give low values 0.999 | locus YGL086W, strain mad1, hits give low values 0.994 | locus YGL167C, strain pmr1, hits give low values 0.974 | locus YGL173C, strain kem1, hits give low values 1.01 | locus YGL227W, strain vid30, hits give low values 1 | locus YGL240W, strain doc1, hits give low values 1.03 | locus YGL248W, strain PDE1, hits give low values 1 | locus YGL253W, strain hxk2, hits give low values 1.01 | locus YGR078C, strain PAC10, hits give low values 1.02 and 0.965 | locus YGR135W, strain pre9, hits give low values 0.998 | locus YGR252W, strain gcn5, hits give low values 1.14 | locus YHR013C, strain ard1, hits give low values 0.971 | locus YHR027C, strain rpn1, hits give low values 0.982 | locus YHR030C, strain SLT2, hits give low values 0.99 | locus YHR079C, strain IRE1 (second series), hits give low values 0.978 | locus YHR094C, strain hxt1, hits give low values 0.991 | locus YHR129C, strain ARP1, hits give low values 1 | locus YHR142W, strain chs7, hits give low values 0.965 | locus YHR200W, strain rpn10, hits give low values 0.992 | locus YIL066C, strain RNR3, hits give low values 1 | locus YIL073C, strain SPO22, hits give low values 0.946 | locus YIL125W, strain kgd1, hits give low values 0.993 | locus YIR030C, strain dcg1, hits give low values 0.988 | locus YJL092W, strain hpr5, hits give low values 0.983 | locus YJL095W, strain BCK1 (second series), hits give low values 0.985 | locus YJL095W, strain BCK1, hits give low values 0.984 | locus YJL115W, strain asf1, hits give low values 0.962 | locus YJL129C, strain trk1, hits give low values 0.998 | locus YJL134W, strain LCB3, hits give low values 0.988 | locus YJL154C, strain vps35, hits give low values 0.99 | locus YJL164C, strain tpk1, hits give low values 0.964 | locus YJL166W, strain qcr8, hits give low values 1.02 | locus YJL168C, strain set2, hits give low values 0.998 | locus YJL187C, strain SWE1 (second series), hits give low values 0.992 | locus YJR043C, strain POL32, hits give low values 1.04
